In PubChem BioAssay:
Active and inactive are the calls of the source.

Key:
[1] = tested on: PRMT1 (protein arginine N-methyltransferase 1); experiment: small molecules binding arginine methyltransferase PRMT1 – biochemical, small-molecule microarray, 635 nm fluorescence, primary screen (AID 1088); settings: higher = more signal;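 note: binding of Prmt1 protein to compounds spotted on small-molecule microarray slides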
[2] = growth effects on S. cerevisiae YJM789 – YJM789 clinical isolate, OD600, 24 h, basal, primary screen (AID 1089); settings: higher = more signal, called active from +8 up or from −8 down;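 note: growth of clinical yeast isolate S. cerevisiae YJM 789 seeded 1000 cells per well; test concentration not given here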
[3] = S. pombe growth modifiers, basal conditions – strain 972, OD600, 24 h, no modulator, primary screen (AID 1090);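 note: basal condition with compound alone and no growth modifier present; test concentration not given here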; settings: S. pombe 972 growth, higher = more signal, called active from +8 up or from −8 down
[4] = budding yeast growth modifiers under rapamycin – strain BY4716, OD600, 96 h, primary screen (AID 1091); note: test concentration not given here; settings: S. cerevisiae BY4716 + rapamycin, higher = more signal, called active from +8 up or from −8 down
[5] = molecular target: Torsin-1A-interacting protein 2 (Homo sapiens) (UniProt Q8NFQ8); experiment: small molecules binding lysate-expressed LULL1 – cell lysate, human LULL1 lysate, 635/667 nm fluorescence, primary screen (AID 1092); settings: small-molecule microarray, hLULL1 lysate binding, 635 nm fluorescence; higher = more signal;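 note: probe is lysate of COS7 cells overexpressing human LULL1; score merges per-feature 667 nm fluorescence with signal-to-noise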
Sequence of Torsin-1A-interacting protein 2 (Homo sapiens) (Q8NFQ8 whole entry, looked up): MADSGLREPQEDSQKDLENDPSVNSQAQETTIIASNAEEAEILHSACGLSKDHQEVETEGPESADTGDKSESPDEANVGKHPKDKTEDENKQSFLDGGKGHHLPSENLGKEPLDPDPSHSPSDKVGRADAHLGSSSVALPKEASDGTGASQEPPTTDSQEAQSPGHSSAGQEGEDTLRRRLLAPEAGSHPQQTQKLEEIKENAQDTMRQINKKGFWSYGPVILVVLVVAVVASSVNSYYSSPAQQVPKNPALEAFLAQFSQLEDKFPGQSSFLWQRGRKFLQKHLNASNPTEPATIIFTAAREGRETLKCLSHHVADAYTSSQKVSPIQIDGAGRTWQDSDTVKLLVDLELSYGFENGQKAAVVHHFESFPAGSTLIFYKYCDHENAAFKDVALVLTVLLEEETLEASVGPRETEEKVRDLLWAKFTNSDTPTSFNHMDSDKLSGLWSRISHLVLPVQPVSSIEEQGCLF

[6] = optical density change of DRC41 E. coli – strain DRC41, OD650, 24 h, E. coli filamentation project, primary screen (AID 1093);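 note: MC1000 strain lacking acrAB efflux and sulA so SOS filamentation is blocked; test concentration not given here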; settings: E. coli DRC41 growth, higher = more signal, called active from +8 up or from −8 down
[7] = probe aLefty2 binding to arrayed compounds – biochemical, biotinylated probe, 635/667 nm fluorescence, primary screen (AID 1094); settings: small-molecule microarray, higher = more signal;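 note: score merges spot fluorescence near 667 nm with spot signal-to-noise ratio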
[8] = tested on: Noggin (protein binding on small-molecule microarray); experiment: small molecules binding Noggin protein – biochemical, 635/667 nm fluorescence, primary screen (AID 1095); settings: 635 nm fluorescence, higher = more signal;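 note: score merges 667 nm feature fluorescence with signal to noise over triplicate slides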
[9] = molecular target: Neurogenic locus notch homolog protein 3 (Homo sapiens) (UniProt Q9UM47); experiment: small molecules binding NOTCH3 protein – biochemical, 635/667 nm fluorescence, primary screen (AID 1096); settings: small-molecule microarray, 635 nm fluorescence, higher = more signal
Sequence of Neurogenic locus notch homolog protein 3 (Homo sapiens) (Q9UM47 whole entry, looked up): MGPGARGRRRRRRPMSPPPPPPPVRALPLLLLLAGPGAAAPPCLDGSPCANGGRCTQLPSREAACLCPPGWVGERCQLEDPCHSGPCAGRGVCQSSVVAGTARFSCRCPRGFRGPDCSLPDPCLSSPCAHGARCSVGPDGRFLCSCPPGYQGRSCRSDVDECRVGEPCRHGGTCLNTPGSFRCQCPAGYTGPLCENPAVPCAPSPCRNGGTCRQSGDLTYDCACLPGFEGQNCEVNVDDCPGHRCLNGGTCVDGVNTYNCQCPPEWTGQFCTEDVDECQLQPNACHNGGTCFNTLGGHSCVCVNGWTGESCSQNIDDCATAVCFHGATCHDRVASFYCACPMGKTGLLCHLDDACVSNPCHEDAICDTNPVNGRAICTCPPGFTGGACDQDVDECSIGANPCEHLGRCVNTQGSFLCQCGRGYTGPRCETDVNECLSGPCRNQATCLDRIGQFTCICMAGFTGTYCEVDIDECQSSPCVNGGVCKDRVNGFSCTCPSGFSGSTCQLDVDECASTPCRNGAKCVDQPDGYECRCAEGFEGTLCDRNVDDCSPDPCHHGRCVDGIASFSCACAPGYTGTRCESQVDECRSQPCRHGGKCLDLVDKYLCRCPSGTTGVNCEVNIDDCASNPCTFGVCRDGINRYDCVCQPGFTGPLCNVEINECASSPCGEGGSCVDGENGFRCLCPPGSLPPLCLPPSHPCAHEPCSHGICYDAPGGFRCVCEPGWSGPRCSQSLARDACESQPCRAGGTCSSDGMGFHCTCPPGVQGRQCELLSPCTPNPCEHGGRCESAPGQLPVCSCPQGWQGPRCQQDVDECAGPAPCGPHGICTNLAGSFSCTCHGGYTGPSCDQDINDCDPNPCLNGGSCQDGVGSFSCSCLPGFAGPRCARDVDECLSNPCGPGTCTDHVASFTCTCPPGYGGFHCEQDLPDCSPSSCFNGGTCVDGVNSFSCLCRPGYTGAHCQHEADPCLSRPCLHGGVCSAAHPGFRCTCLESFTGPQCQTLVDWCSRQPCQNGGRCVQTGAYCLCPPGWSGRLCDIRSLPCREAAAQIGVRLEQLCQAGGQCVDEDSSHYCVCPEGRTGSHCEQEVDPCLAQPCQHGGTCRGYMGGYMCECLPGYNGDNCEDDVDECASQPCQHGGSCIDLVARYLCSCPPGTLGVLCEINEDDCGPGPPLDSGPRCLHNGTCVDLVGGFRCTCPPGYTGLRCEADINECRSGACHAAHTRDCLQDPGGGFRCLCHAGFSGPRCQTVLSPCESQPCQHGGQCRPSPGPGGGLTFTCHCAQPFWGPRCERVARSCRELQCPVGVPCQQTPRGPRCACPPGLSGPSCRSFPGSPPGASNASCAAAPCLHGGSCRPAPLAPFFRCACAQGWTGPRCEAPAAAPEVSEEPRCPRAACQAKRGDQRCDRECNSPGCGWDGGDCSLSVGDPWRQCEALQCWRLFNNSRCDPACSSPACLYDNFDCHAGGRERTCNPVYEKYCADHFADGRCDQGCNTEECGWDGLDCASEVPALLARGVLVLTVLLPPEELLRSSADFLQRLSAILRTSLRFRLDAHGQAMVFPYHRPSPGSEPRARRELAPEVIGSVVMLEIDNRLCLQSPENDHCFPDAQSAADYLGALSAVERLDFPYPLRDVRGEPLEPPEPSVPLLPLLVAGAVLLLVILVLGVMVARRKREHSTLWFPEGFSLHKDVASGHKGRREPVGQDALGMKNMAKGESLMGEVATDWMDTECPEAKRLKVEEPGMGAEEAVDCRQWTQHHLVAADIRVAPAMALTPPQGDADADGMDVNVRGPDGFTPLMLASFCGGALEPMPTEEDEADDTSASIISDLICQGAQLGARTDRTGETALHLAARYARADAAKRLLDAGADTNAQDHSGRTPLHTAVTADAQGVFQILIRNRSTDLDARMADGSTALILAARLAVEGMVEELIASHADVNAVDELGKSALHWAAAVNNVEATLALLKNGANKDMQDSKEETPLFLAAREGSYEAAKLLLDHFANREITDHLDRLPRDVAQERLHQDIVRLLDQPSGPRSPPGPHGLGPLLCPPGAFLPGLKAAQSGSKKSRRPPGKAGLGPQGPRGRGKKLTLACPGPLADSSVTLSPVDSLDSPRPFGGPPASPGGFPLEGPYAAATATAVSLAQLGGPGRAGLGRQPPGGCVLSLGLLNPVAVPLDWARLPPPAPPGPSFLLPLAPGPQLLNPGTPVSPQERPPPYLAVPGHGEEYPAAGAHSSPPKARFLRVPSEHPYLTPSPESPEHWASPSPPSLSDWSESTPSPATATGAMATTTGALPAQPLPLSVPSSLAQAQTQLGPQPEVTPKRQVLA

[10] = probe aEGFR binding to arrayed compounds – biochemical, biotinylated probe, 635/667 nm fluorescence, primary screen (AID 1097); settings: small-molecule microarray, higher = more signal;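 note: probe is a biotinylated anti-EGFR antibody binding compounds printed on slides; score combines fluorescence near 667 nm and signal to noise of each spot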

With `C=CCC(OC(C)=O)[C@@H]1[C@@H](N(Cc2cccc3ccccc23)C(=O)c2ccc(C)cc2)c2cc(OCCCO)ccc2N1C(=O)Cc1ccc(OC)cc1` (stereo not given in full) the composite z-score [1] was 0.479, the z-score [2] was -3.36 (inactive) and the z-score [3] was 0.365 (inactive). For the same molecule, the z-score [4] was -1.4 (inactive), the composite z-score [5] was -0.204 and the z-score [6] was 0.761 (inactive). For the same molecule, the composite z-score [7] was -0.128, the composite z-score [8] was 0.146 and the composite z-score [9] was -0.139. The composite z-score [10] was -0.0828.
In the case of `O=C1O[C@H](c2ccccc2)[C@H](c2ccccc2)N2[C@H]1[C@@H](C(=O)O)[C@]1(C(=O)Nc3ccc(C#CC4=CCCCC4)cc31)[C@H]2c1ccc(OCCO)cc1`, the composite z-score [1] is reported as 1.54, the z-score [2] is reported as 2.1 (inactive) and the z-score [3] is reported as 1.14 (inactive). For the same molecule, the z-score [4] was -0.1 (inactive), the composite z-score [5] was 3.06 and the z-score [6] was -0.413 (inactive). For the same molecule, the composite z-score [7] was -0.0104, the composite z-score [8] was 1.34 and the composite z-score [9] was 1.1. The composite z-score [10] was -0.0657.
In the case of `COCCOC(=O)N1C(=O)[C@@]2(c3cc(C#CC4(O)CCCCCC4)ccc31)[C@H](C(=O)N1CCCCCCC1)[C@H]1C(=O)O[C@H](c3ccccc3)[C@H](c3ccccc3)N1[C@@H]2c1ccccc1OCCO`, the composite z-score [1] is reported as 1.48, the z-score [2] is reported as 1.41 (inactive) and the z-score [3] is reported as -1.07 (inactive). The z-score [4] was 3.73 (inactive), the composite z-score [5] was 3.22 and the z-score [6] was 0.431 (inactive). It also gave a composite z-score [7] of 0.911, a composite z-score [8] of 1.55 and a composite z-score [9] of 1.05. For the same molecule, the composite z-score [10] was 0.495.
In the case of `CCOC(=O)C[C@H]1[C@H](OC(=O)c2ccc(-c3ccccc3)cc2)[C@@H](NC(=O)c2ccc(-c3ccccc3)cc2)c2cc(OCCCO)ccc2N1C(=O)Cc1ccc(OC)cc1`, the composite z-score [1] is reported as -0.007, the z-score [2] is reported as -0.907 (inactive) and the z-score [3] is reported as 0.321 (inactive). For the same molecule, the z-score [4] was 0.16 (inactive), the composite z-score [5] was 0.856 and the z-score [6] was -0.963 (inactive). For the same molecule, the composite z-score [7] was -0.0196, the composite z-score [8] was -0.31 and the composite z-score [9] was -0.166. The composite z-score [10] was -0.0505.
With `CCCCC(O)C1C=CC2C(=O)N(C3CCCCC3)C(=O)C2N1Nc1ccc(OC)cc1` (stereo not given) the composite z-score [1] was 1.19, the z-score [2] was 0.595 (inactive) and the z-score [3] was 0.241 (inactive). The z-score [4] was 1.15 (inactive), the composite z-score [5] was 2.77 and the z-score [6] was 0.202 (inactive). It also gave a composite z-score [7] of 0.165, a composite z-score [8] of 0.5 and a composite z-score [9] of 1.1. The composite z-score [10] was -0.0661.
With `O=C/C=C/c1ccc2c(c1)OCO2` the composite z-score [1] was 0.274, the z-score [2] was -3.66 (inactive) and the z-score [3] was -16.7 (active). For the same molecule, the z-score [4] was -1.69 (inactive), the composite z-score [5] was -0.857 and the z-score [6] was -1.98 (inactive). It also gave a composite z-score [7] of -0.151, a composite z-score [8] of 0.542 and a composite z-score [9] of 0.0863. For the same molecule, the composite z-score [10] was -0.0978.
For `COC(=O)c1ccc(C(O)C2C=CC3C(=O)N(C)C(=O)C3N2NC(=O)OC(C)(C)C)o1` (stereo not given), the composite z-score [1] was 1.36, the z-score [2] was -0.0904 (inactive) and the z-score [3] was 0.771 (inactive). The z-score [4] was 0.122 (inactive), the composite z-score [5] was 3.01 and the z-score [6] was -1.09 (inactive). The composite z-score [7] was 0.177, the composite z-score [8] was 0.356 and the composite z-score [9] was 0.526. The composite z-score [10] was 0.0419.
In the case of `O=C1C[C@]2(c3ccc([N+](=O)[O-])cc3)C(=O)N(CC(F)(F)F)c3cc(CO)ccc3[C@H]2N1CC12CC3CC(CC(C3)C1)C2`, the composite z-score [1] is reported as 1.08, the z-score [2] is reported as 0.116 (inactive) and the z-score [3] is reported as 1.21 (inactive). For the same molecule, the z-score [4] was -1.69 (inactive), the composite z-score [5] was 2.49 and the z-score [6] was -0.577 (inactive). The composite z-score [7] was -0.145, the composite z-score [8] was 0.363 and the composite z-score [9] was -0.234. It also gave a composite z-score [10] of -0.0972.
